# The list shows a part of the results. The source made the active and inactive calls.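 The calls were made as follows: active = inhibition reaching a set limit in any replicate at 20 µM, the limit being 80% of the first screen's; inactive = the rest.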
# Molecular target: DNA dC->dU-editing enzyme APOBEC-3G (Homo sapiens) (UniProt Q9HC16)
# Assay: APOBEC3G deaminase inhibitor retest, confirmation, biochemical, fluorescence, single-stranded DNA substrate, single concentration (AID 493152)
# Details: recombinant A3G ssDNA deaminase, UDG/FAM-TAMRA fluorescence; at 20 µM; hits give high values
# Sequence of DNA dC->dU-editing enzyme APOBEC-3G (Homo sapiens) (Q9HC16 whole entry, looked up): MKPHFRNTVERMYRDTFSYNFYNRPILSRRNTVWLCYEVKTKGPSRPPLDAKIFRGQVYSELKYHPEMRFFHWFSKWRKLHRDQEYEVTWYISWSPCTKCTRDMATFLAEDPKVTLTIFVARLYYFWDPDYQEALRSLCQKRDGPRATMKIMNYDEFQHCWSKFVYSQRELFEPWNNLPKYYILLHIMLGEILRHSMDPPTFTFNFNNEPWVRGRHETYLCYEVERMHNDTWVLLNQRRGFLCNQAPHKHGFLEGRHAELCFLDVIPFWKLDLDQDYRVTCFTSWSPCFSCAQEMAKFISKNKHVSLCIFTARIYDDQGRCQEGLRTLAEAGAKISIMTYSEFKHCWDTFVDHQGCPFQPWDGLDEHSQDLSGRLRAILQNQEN
row,SMILES,inhibition
1,CCC(CC)c1nnc(NC(=O)C2CCN(C(=O)c3ccco3)CC2)s1,24.5% (active)
2,Cc1ccnc(-n2sc3ccccc3c2=O)n1,55.1% (active)
3,COc1ccc2[nH]c(=S)cc(C)c2c1,74.7% (active)
4,COc1ccccc1-n1c(-c2cc(-c3ccco3)[nH]n2)n[nH]c1=S,50.2% (active)
5,Nc1ccccc1SC(C[N+](=O)[O-])c1ccccc1 (centres undefined),83.4% (active)
6,CCOc1cc(C(=S)N2CCOCC2)ccc1O,65.3% (active)
7,C=C(C)C(=O)Nc1cccc(C2=NOC3(C2)C[C@H](C(N)=O)N(C(=O)C(c2ccccc2)c2ccccc2)C3)c1 (some centres undefined),44.3% (active)
8,COc1ccc(OCc2nnc3n2N=C(c2ccccc2)C(CC(=O)O)S3)cc1 (centres undefined),27.3% (active)
9,Cn1c2ccccc2c(=O)c2c(=O)n(Cc3ccco3)c(COc3ccccc3)nc21,22% (inactive)
10,CCOc1ccc(NC(=O)Nc2cc(C)on2)cc1,0.05% (inactive)
11,COc1ccc(N2C(=O)CC(Sc3n[nH]c(-c4ccc(C)cc4)n3)C2=O)cc1 (centres undefined),46% (active)
12,Fc1ccc(Nc2nnns2)cc1,23.7% (active)
13,Cc1nc2scc(-c3cccs3)c2c(=O)n1N,0.32% (inactive)
14,Cc1cc(-c2n[nH]c(=S)n2/N=C/c2ccco2)n[nH]1,58.5% (active)
15,O=C1C=CC(=O)N1c1ccc(N2CCCCC2)cc1,91% (active)
16,S=c1[nH]nc(Nc2ccccc2)s1,68.3% (active)
17,Cc1n[nH]c(=S)n1/N=C/c1ccc(Br)o1,80.4% (active)
18,Cc1nc([N+](=O)[O-])nn1C12CC3CC(CC(Br)(C3)C1)C2,50.8% (active)
19,S=c1[nH]ccn1-c1ccc(Cl)cc1,74% (active)
20,CCn1c(CN2C(=O)CSc3ccccc32)n[nH]c1=S,23.9% (inactive)
21,Cc1noc(C)c1CSc1nc2cc(S(=O)(=O)N3CCOCC3)ccc2o1,71.6% (active)
22,CCOC(=O)c1sc(=S)n2c1[nH]c(=O)c1ccc(C(=O)OC)cc12,7.15% (inactive)
23,S=c1[nH]nc2c3c4c(sc3ncn12)CCCC4,80% (active)
24,S=c1[nH]nc(NCCc2ccccc2)s1,81.5% (active)

# Reference: PubChem BioAssay AID493152 (Sanford-Burnham Center for Chemical Genomics, 2011)
